PubChem BioAssay (NCATS)
Records with an inconclusive call do not appear. A number with no mark means an inactive call. Active and inactive are the calls of the source. The call rests on the fitted dose curve; in most records, active means well fitted inhibition curve with a large enough effect; inconclusive means small, poorly fitted or top-dose-only effect; inactive means flat fitted curve, though single readings scatter.

These molecules were tested on PC26 (assay: qHTS profiling for inhibitors of Plasmodium falciparum proliferation (AID 504749; further: nearly all actives have a fitted effect of over 60% in size;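 on activity, negative = inhibition: 0% = DMSO vehicle and full inhibition = artemisinin control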)). Conditions: P. falciparum in erythrocytes, SYBR Green DNA, 72 h; series mostly up to 28.7 µM; activity, negative = inhibition: at the top concentration.
Procedure, shortened: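 SYBR Green fluorescence of parasite DNA, read after lysis and overnight dark incubation, measured growth over 72 h in erythrocyte culture at 0.3% parasitemia and 2.5% hematocrit. Data normalised to DMSO and 0.29 uM artemisinin, with plate-drift correction.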
Potency means the concentration at half of the fitted maximal effect.

| Structure (SMILES) | activity, negative = inhibition | Potency |
| --- | --- | --- |
| CC(=O)Nc1ncc([N+](=O)[O-])s1 | 1.57% | – |
| C#C[C@]1(O)CC[C@H]2[C@@H]3CCc4cc(OC)ccc4[C@H]3CC[C@@]21C | 0.202% | – |
| CC(=O)Nc1ccc(CC(=O)O)cc1 | -0.975% | – |
| COc1ccc(-c2cc(C(F)F)nn2-c2ccc(S(N)(=O)=O)cc2)cc1F | -6.68% | – |
| Nc1ccc(S(=O)(=O)Nc2cnc3ccccc3n2)cc1 | 1.54% | – |
| CCCCCCCCCCCCCCCCO | 2.43% | – |
| Cc1cccc(C)c1NC(=O)CN1CCCC1 | 1.54% | – |
| C[N+]1(CC2COC(c3ccccc3)(C3CCCCC3)O2)CCCCC1 (stereo not drawn) | – | 4.26 µM (active) |
| CCCCNc1ccc(C(=O)OCCOCCOCCOCCOCCOCCOCCOCCOCCOC)cc1 | -12.7% [at 12.8 µM] | – |
| NC(=S)N/N=C/c1cccnc1 | -4.66% | – |
| O=C(O)P(=O)(O)O | 4.93% | – |
| c1ccc(CC2=NCCN2)cc1 | -6.68% [at 12.8 µM] | – |
| COc1ccc2c(c1)c1c3n2CCN(C)C3=NCC1 | -1.05% | – |
| O=C(O)C1(C(=O)O)CCC1.[NH2-].[NH2-].[Pt+2] | -1.95% | – |
| COc1cc(C(=S)N2CCOCC2)ccc1O | 16.2% | – |
| O=C(O)C(Cc1cc(I)c(O)c(I)c1)c1ccccc1 (stereo not drawn) | 0.459% | – |
| COP(=O)(OC)OC(c1ccc(Cl)cc1)P(=O)(OC)OC (stereo not drawn) | 6.12% | – |
| CCCCNC(=O)NS(=O)(=O)c1ccc(N)cc1 | 2.3% | – |
| CC(=O)Nc1ccc(OCC(O)CNC(C)C)cc1 (stereo not drawn) | 15% | – |

| Structure (SMILES) | activity, negative = inhibition | Potency |
| --- | --- | --- |
| CCCCCCCCOc1ccc(C(=O)c2ccccc2)c(O)c1 | 1.07% | – |
| CCOc1ccccc1OCCN[C@H](C)Cc1ccc(OC)c(S(N)(=O)=O)c1 | 3.4% | – |
| NS(=O)(=O)c1cc(C(=O)O)cc(N2CCCC2)c1Oc1ccccc1 | -1.62% [at 12.8 µM] | – |
| CCCCc1cc2ccccc2c(OCCN(C)C)n1 | -15.7% [at 12.8 µM] | – |
| CNCCc1ccccn1 | 0.336% [at 12.8 µM] | – |
| CC(=O)NC(=O)c1ccccc1O | -9.42% | – |
| CCNC(=O)NCc1cccc(Cl)c1 | -8.25% | – |
| CCc1oc2ccccc2c1C(=O)c1cc(Br)c(O)c(Br)c1 | 1.08% | – |
| CC(C)Cn1cnc2c1c(=O)n(C)c(=O)n2C | -0.168% | – |
| CCCCCCCCCCCCCC[N+](C)(C)Cc1ccccc1 | – | 5.36 µM (active) |
| CCN(CC)CCNC(=O)c1cc(Br)c(N)cc1OC | -6.22% | – |
| CCNC(=O)/C=C/c1cccc(Br)c1 | -0.751% | – |
| NC(=O)c1ccccc1O | -0.423% | – |
| Nc1ccc(S(=O)(=O)NCc2ccccc2)cc1 | 22% | – |
| Cc1cc(NS(=O)(=O)c2ccc(N)cc2)nc(C)n1 | 2.91% | – |
| C#C[C@]1(O)CC[C@H]2[C@@H]3CCC4=Cc5oncc5C[C@]4(C)[C@H]3CC[C@@]21C | -5.62% | – |
| CC(=O)Oc1ccc(C)cc1 | -4.77% | – |
| NC(=O)n1c(O)c(C(=O)c2cccs2)c2cc(Cl)ccc21 | -1.31% | – |
| CCN1/C(=C/C=C/c2sc3ccccc3[n+]2CC)Sc2ccccc21 | – | 0.849 µM (active) |
